# Only some compounds are listed: those with a hit (about 7.6% of all), similar ones and a draw of the others.
# KB-V1 cytotox = qHTS assay for MDR1-selective chemotherapeutics: Primary screen using the drug-selected MDR subline cells KB-V1; KB-V1 MDR cells viability, CellTiter-Glo, 72 h; Potency, µM (top dose mostly 46.1 µM), most hits filed as cytotoxic; 3.4% of 400,000 active; note: potency is the fitted concentration of half-maximal effect; % is set by controls: 0 for no effect and ±100 for the full control effect; nearly all actives have a fitted effect of over 60% in size
#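 Cells of the MDR subline KB-V1 are plated, dosed with compound at multiple concentrations, and incubated 72 h at 37 degrees C; CellTiter-Glo is then added and luminescence read after 10 min.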
# SW480 rereplic = A quantitative high throughput screen for small molecules that induce DNA re-replication in SW480 colon adenocarcinoma cells. SW480 DNA re-replication, Hoechst DNA content imaging, 48 h. Potency, µM (doses to about 46.1 µM), inactives show top-dose re-replication activation, usual class: activators. 1.8% of 340,000 active; note: potency is the fitted concentration of half-maximal effect; % of control where 0% means no effect; nearly all actives have a fitted effect of over 55% in size
#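 Compounds, transferred as 23 nL by pin tool, were incubated with cells for 48 hr; DNA content per nucleus was then quantified by Hoechst staining and fluorescence plate imaging.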
# KCNH2 WT inh = qHTS for Inhibitors of KCHN2 3.1: Wildtype qHTS; Voltage-gated inwardly rectifying potassium channel KCNH2 (Homo sapiens), Q12809; U2OS, BacMam KCNH2, thallium flux FluxOr; hits give low values; activity change, % at 1.84 µM; 0.37% of 340,000 active; AID 720551, 2013;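 active = maximum activity change below -70%; inconclusive = maximum activity change between -70% and -50%; inactive = maximum activity change above -50%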; note: % is set by controls: 0 for no effect and ±100 for the full control effect
# Target sequence (Q12809 whole entry, looked up): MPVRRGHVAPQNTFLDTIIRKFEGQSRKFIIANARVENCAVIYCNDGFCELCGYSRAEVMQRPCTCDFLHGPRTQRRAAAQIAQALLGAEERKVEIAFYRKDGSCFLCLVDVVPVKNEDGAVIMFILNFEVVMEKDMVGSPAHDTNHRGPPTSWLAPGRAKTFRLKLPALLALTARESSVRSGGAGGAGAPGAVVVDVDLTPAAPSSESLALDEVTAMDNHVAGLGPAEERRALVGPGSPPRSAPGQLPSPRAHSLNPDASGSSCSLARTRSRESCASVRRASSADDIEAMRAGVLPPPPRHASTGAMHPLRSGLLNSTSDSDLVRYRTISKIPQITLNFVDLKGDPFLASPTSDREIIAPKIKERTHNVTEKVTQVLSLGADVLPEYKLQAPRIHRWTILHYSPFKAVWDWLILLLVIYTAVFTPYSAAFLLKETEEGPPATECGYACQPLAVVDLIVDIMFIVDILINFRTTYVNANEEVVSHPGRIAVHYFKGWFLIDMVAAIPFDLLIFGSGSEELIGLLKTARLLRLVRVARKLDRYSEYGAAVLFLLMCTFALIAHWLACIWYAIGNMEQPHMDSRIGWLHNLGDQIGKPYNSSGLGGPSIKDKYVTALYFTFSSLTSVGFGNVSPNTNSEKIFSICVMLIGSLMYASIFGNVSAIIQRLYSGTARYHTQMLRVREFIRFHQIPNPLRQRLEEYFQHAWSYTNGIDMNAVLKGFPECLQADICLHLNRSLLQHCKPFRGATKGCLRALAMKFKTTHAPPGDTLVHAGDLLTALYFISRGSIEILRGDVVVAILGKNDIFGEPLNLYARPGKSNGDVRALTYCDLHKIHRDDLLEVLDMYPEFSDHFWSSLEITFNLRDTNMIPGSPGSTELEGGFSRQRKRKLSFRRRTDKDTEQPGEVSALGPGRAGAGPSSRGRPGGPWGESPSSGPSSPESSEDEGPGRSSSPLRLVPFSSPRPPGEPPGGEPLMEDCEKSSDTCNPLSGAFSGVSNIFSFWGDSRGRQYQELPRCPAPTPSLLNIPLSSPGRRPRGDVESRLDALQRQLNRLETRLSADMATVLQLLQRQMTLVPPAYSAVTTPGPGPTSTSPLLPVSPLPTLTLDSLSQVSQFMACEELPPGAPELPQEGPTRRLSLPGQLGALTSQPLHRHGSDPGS
#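 U2OS cells transduced with wild-type KCNH2 virus are loaded with FluxOr dye for 45 min, and thallium flux is measured in kinetic reads before and after stimulation buffer. Rate constants are normalized to DMSO controls.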
# MCF10A rereplic = A quantitative high throughput screen for small molecules that induce DNA re-replication in MCF 10a normal breast cells; MCF 10A DNA re-replication, Hoechst nuclear intensity, 48 h; Potency, µM (top dose mostly 46.1 µM), without a hit: top-dose activity, positive = re-replication, actives largely listed as activators; 2.9% of 350,000 active; AID 624296, 2012; note: potency is the fitted concentration of half-maximal effect; % of control where 0% means no effect; nearly all actives have a fitted effect of over 50% in size
# KCNH2 3.1 block = qHTS for Inhibitors of KCHN2 3.1: Mutant qHTS; Potassium voltage-gated channel subfamily H member 2, brain isoform KCNH2 3.1 (human); U2OS KCNH2 3.1, thallium flux FluxOr; hits give low values; activity change, % (tested at about 1.8 µM); 0.95% of 340,000 active; AID 720553, 2013;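 active = maximum activity change below -70%; inconclusive = maximum activity change from -70% to -50%; inactive = maximum activity change above -50%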;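 note: thallium influx rate constant from kinetic fluorescence after stimulation buffer; % is set by controls: 0 for no effect and ±100 for the full control effect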
#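 Normalized rate constant (relative to positive and negative DMSO controls) derived from a 2 min kinetic fluorescence read after stimulation; U2OS cells expressing the 3.1 isoform via virus at 1.77 x 10^8 /mL.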
# KB-3-1 cytotox = qHTS assay for MDR1-selective chemotherapeutics: Primary screen using the parental adenocarcinoma cell KB-3-1. Potency, µM (titrated, usually from 46.1 µM), usual class: cytotoxic. 1.4% of 400,000 active. KB-3-1 viability, CellTiter-Glo ATP luminescence, 72 h. AID 1347075, 2019; note: potency is the fitted concentration of half-maximal effect; % is set by controls: 0 for no effect and ±100 for the full control effect; nearly all actives have a fitted effect of over 60% in size
#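 KB-3-1 parental drug-naive adenocarcinoma cells in DMEM/10% FBS, incubated 72 h at 37 C with pin-transferred compounds across a concentration series. Viability by CellTiter-Glo luminescence; concentration-response curves fitted after normalization.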
# * hit, by the source's call; i = inactive; u = inconclusive; x = not tested or not shown. Unless noted, calls come from the whole dose curve; as a rule, active = well fitted curve in the direction sought with a large enough effect; inconclusive = small, poorly fitted or top-dose-only effect, or another doubt; inactive = no such curve, though single readings can be large; an effect the other way counts as inactive or inconclusive.
SMILES,KB-V1 cytotox,SW480 rereplic,KCNH2 WT inh,MCF10A rereplic,KCNH2 3.1 block,KB-3-1 cytotox
CC(C)C(=O)NC(c1ccccc1Cl)c1c(O)ccc2ccccc12 (centres undefined),i,8%,8,-2%,1,i
O=C(CCN1CCc2ccccc21)c1ccc2c(c1)OCCO2,i,u,-17,15%,-11,u
CC(=O)Nc1cccc(Nc2nc(-c3ccccc3F)nc3ccccc23)c1,i,-4%,5,-3%,x,i
CCC(C)NC(=O)c1ccc(COc2ccccc2Cl)cc1 (centres undefined),21µM*,2%,-3,3%,-6,i
COc1ccc2oc3cc(Cl)ccc3c(=O)c2c1,i,x,x,x,x,i
CN(C)S(=O)(=O)c1ccc(NC(=O)/C=C/c2ccccc2Cl)cc1,15µM*,16%,-4,u,-5,i
CCOc1ccccc1C1CC(=O)NC2=C1C(=O)CCC2 (centres undefined),u,18µM*,2,u,10,u
CCC1CCC/C1=N\NC(=O)c1cc(C)[nH]n1 (centres undefined),i,16µM*,2,2.9µM*,3,i
O=C(Nc1cccc(-c2csc(Nc3ccccc3)n2)c1)c1ccccc1,u,5%,19,u,-79*,u
S=C(NCc1ccccc1)NCc1ccccc1Cl,i,-10%,5,0%,-7,i
CC(=O)Nc1cncc(-c2ccccc2N(C)C)n1,i,x,x,x,x,i
COc1ccc(Nc2nc(Cl)nc(NCc3ccco3)n2)c(OC)c1,i,0%,-4,u,-2,i
Cc1cccc(C)c1NC(=O)C(c1ccnc2ccccc12)n1c(=O)c(-c2ccco2)nc2ccccc21 (centres undefined),i,x,x,x,x,i
Cc1csc2nc(NC(=O)c3ccccc3)sc(=O)c12,i,-9%,-2,u,-79*,i
C=C(NNC(C)=O)c1ccc(O)cc1,i,x,x,x,x,u
CCn1c2ccccc2c2cc(NC(=O)c3cc(OC)c(OC)c(OC)c3)ccc21,u,0.82µM*,2,u,-11,0.58µM*
O=c1oc2ccccc2cc1-c1nc2ccccc2o1,i,3%,-28,3%,4,i
COc1ccc(-c2cc(-c3ccccc3)n[nH]2)c(O)c1,u,-12%,8,u,9,i
COc1cc(CN2CCC(n3nccc3NC(=O)CCCc3ccccc3)CC2)ccc1F,i,-1%,-35,0%,-96*,i
CCOC(=O)c1c(CSc2ccccc2)oc2ccc(O)cc12,i,0%,-1,18µM*,0,i
O=C(NCc1nc2ccccc2[nH]1)C1=C[C@@H](C2CCCCC2)C[C@@H](OCCCCO)O1,i,4%,10,-11%,-75*,i
CCN(CC)c1ccc(-c2nn3c(-c4ccccc4OC)nnc3s2)cc1,1.5µM*,1.3µM*,-2,u,14,0.82µM*
COc1cccc(-c2nnc3n2N=C(C(C)(C)C)CS3)c1,21µM*,u,0,u,1,u
CC1(C)C2([N+](=O)[O-])CN3CC1([N+](=O)[O-])CN(C2)C3C(O)C(O)C(O)CO (centres undefined),i,10µM*,9,-2%,-8,i
CCN(Cc1ccccc1)Cc1ccc(OCc2ccccc2)cc1,i,0%,1,0%,13,i
SMILES,KB-V1 cytotox,SW480 rereplic,KCNH2 WT inh,MCF10A rereplic,KCNH2 3.1 block,KB-3-1 cytotox
COc1ccc(Nc2ncc3c(n2)CCN(Cc2sccc2C)C3)c(OC)c1,i,x,x,x,x,i
CN1CCN(CCCNC(=O)c2ccc(/C=C3\Oc4ccccc4N(Cc4ccccc4F)C3=O)cc2)CC1,i,6.5µM*,18,9.2µM*,3,i
CN/N=C(\Cc1nc2ccccc2[nH]1)c1ccc([N+](=O)[O-])cc1,i,-3%,u,6%,-75*,i
COc1ccc(C(=O)/C=C2/c3ccccc3CC(C)(C)N2C)cc1,i,u,15,u,-8,i
Cc1nc(N2CCN(C(=O)c3ccco3)CC2)c2c3c(sc2n1)CCC3,8.2µM*,-4%,-2,0%,34,u
CCOc1ccccc1OCCCC(=O)N(CC)CC(=O)Nc1ccc(NC(C)=O)cc1,i,0%,-7,7%,-5,i
CCC(=O)N1CCc2cc(Br)cc(S(=O)(=O)NCCc3ccccc3)c21,i,x,x,x,x,i
CC(=O)N1N=C(c2cccs2)CC1c1cc2cc(C)ccc2nc1Cl (centres undefined),i,-25%,0,-4%,4,i
Cc1ccccc1-n1c(SCC(=O)Nc2ccccc2Cl)nc2n[nH]c(C)c2c1=N,i,-6%,-4,u,-9,u
COc1ccc(Nc2nc(NCc3ccco3)nc(N/N=C/c3ccccc3F)n2)cc1,u,u,-23,2%,-97*,i
CCCCc1cc(=O)oc2cc(C)cc(OCC(=O)N3C[C@H]4C[C@@H](C3)c3cccc(=O)n3C4)c12,i,1.8µM*,-2,u,5,u
S=C(Nc1ccc(Cl)cc1)NC1CCCCC1,i,-46%,4,-2%,14,i
COc1ccc(CN2C(=O)C(CC(=O)NCc3ccco3)CC(C(=O)N3CCOCC3)=C2C)cc1 (centres undefined),u,x,-11,x,-9,i
CCOC(=O)N1CCC2(CC1)OC(=O)C(C)=C2C(=O)NCc1ccc(C)cc1,i,x,x,x,x,i
Cc1ccccc1S(=O)(=O)Cc1ccc(C(=O)NC(C)c2ccc3c(c2)OCCO3)o1 (centres undefined),i,-1%,4,2%,1,i
